Rows were chosen to be rich in hits. Some 3% of all compounds tested hit in one or more screens of this group.
VDR inhibitor – blocks the human vitamin D receptor | P11473 | AID 504847 | 400,000 tested, 0.93% active | Potency, µM, hits mostly inhibitors | VDR-SRC2-3 peptide fluorescence polarization, 2 h
Target sequence (P11473 whole entry, looked up): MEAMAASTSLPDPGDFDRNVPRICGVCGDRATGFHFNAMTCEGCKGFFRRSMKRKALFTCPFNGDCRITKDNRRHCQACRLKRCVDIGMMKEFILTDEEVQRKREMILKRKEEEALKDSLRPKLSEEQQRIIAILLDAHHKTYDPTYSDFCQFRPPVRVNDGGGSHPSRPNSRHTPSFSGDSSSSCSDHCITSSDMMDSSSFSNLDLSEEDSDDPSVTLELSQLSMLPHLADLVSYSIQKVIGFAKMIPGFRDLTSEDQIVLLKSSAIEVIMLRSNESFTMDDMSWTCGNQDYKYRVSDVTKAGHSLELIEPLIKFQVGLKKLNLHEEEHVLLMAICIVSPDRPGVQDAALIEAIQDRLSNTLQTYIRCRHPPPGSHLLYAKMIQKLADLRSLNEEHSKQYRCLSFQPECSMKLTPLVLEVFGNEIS
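FP read-out; VDR + SRC2-3 coactivator peptide; 23 nl compound by pintool; 2 h RT incubation; reagents held at 4 deg C, protected from light.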
PLK1 PBD block – PLK1 (human) polo-box domain binding inhibition; P53350; Plk1 PBD binding of FITC phosphopeptide, fluorescence polarization; Potency, µM, actives largely listed as inhibitors; 360,000 tested, 2.8% active; note: series mostly up to about 57 µM; nearly all actives have a fitted effect of over 65% in size
GCN5L2 inh – GCN5L2 (KAT2A) acetyltransferase inhibition. GCN5L2 HAT assay, ThioGlo1 CoA-SH fluorescence. Potency, µM (doses to about 58.9 µM), most hits filed as inhibitors. 390,000 tested, 0.21% active
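Enzyme at 20nM final was mixed with library compounds for 15 min at room temperature. Peptide H3(1-25) at 75uM, acetyl-CoA at 70uM and ThioGlo1 at 50uM were then added. Plates were read immediately and after 20 min (Ex340nm/Em540nm).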
PTAP TSG101 blk – blocks PTAP/TSG101 interaction to inhibit HIV-1 budding; Q99816; AID 493005; 340,000 tested, under 10 active; Potency, µM (top dose mostly 115 µM), actives largely listed as inhibitors; Fluorescence polarization, FITC-PTAP peptide / Tsg101 binding; active = well fitted inhibition curve with a large enough effect in the main read-out, with a control signal flat, not every such curve was filed as active; inconclusive = small, poorly fitted or top-dose-only effect, or effect the other way, or a change in a side signal; inactive = no such curve, though single readings can be large or run the other way
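Steps: Tsg101 binding domain dispensed (10 uM final), compounds pinned in DMSO, FITC-labeled PTAP-motif peptide added (50 nM final); after 20 min binding at room temperature, polarization measured.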
USP1 inh – inhibitors of human USP1/UAF1 deubiquitinase. O94782. recombinant USP1/UAF1, Ub-Rhodamine cleavage fluorescence. Potency, µM (doses to about 57.1 µM), usual class: inhibitors. 390,000 tested, 0.23% active; note: nearly all actives have a fitted effect of over 60% in size
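Step one: compound is pinned into 1nM USP1/UAF1 in HEPES pH 7.8 buffer with TCEP. Step two: 15 min room-temperature incubation. Step three: Ub-Rho (150nM final) starts cleavage, tracked by fluorescence over six one-minute reads.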
Large screens that a line does not name were inactive. Unless noted, calls come from the whole dose curve; as a rule, active = well fitted curve in the direction sought with a large enough effect; inconclusive = small, poorly fitted or top-dose-only effect, or another doubt; inactive = no such curve, though single readings can be large; an effect the other way counts as inactive or inconclusive.

O=c1[nH]c(=O)n(-c2ccccc2F)c(O)c1/C=C1\C=Nc2ccccc21	PLK1 PBD block 4.23µM, USP1 inh inconclusive
CCN(CC)P(=S)(c1c(C)nc2ccccn12)c1c(C)nc2ccccn12	VDR inhibitor inconclusive, PLK1 PBD block 5.32µM
COc1cc2c(cc1O)[C@@H]1Cc3ccc(OC)c(O)c3CN1CC2	USP1 inh 14.1µM
N#CC(C#N)=Cc1ccc(O)c(O)c1	VDR inhibitor 50.1µM
CCOc1c(P(=S)(N(C)C)N(C)C)c(C)nn1-c1ccccc1	none
NCCCNCCCCNCCCNC(=O)Cc1ccc(O)cc1	none (no result: PLK1 PBD block, PTAP TSG101 blk, USP1 inh)
COc1ccc(/C=C2/C(=O)NC(=O)N(c3ccc(C)c(C)c3)C2=O)cc1CN1C(=O)c2ccccc2C1=O	VDR inhibitor 50.1µM, PLK1 PBD block 4.23µM
CC(CCC(=O)O)C1CCC2C3CC[C@@H]4CCCC[C@@]4(C)C3CC[C@@]12C (some centres not stated)	GCN5L2 inh inconclusive (no result: PLK1 PBD block, PTAP TSG101 blk, USP1 inh)
COc1cccc(N2C(=O)NC(=O)/C(=C/c3ccc4c5c(cccc35)CC4)C2=O)c1	none (no result: VDR inhibitor, PLK1 PBD block, PTAP TSG101 blk, USP1 inh)
O=C(Nc1ccc(Br)cc1)c1cc(Br)cc(Br)c1O	VDR inhibitor 56.2µM, GCN5L2 inh inconclusive (no result: PLK1 PBD block, PTAP TSG101 blk, USP1 inh)
Cc1cc(C)cc(N2C(=O)NC(=O)/C(=C\c3cc(C)n(C)c3C)C2=O)c1	none
Cc1ccc(S(=O)(=O)CC(=O)c2cc(C)c(OC(=O)N(C)C)c(C)c2)cc1	none
COc1ccc2nc(/N=C/c3c(O)n(-c4cccc(Cl)c4)c(=O)[nH]c3=O)sc2c1	VDR inhibitor 50.1µM
COc1ccc(S(=O)(=O)N(C)C[C@H]2Oc3c(NC(=O)NC4CCCCC4)cccc3C(=O)N([C@H](C)CO)C[C@@H]2C)cc1	USP1 inh inconclusive
CC(C)=CCCC1(C)C=Cc2c(O)c3c(c(CC=C(C)C)c2O1)OC12C(CC4CC1C(C)(C)OC2(C/C=C(/C)C(=O)O)C4O)C3=O (configuration not stated)	VDR inhibitor 50.1µM, GCN5L2 inh inconclusive (no result: PLK1 PBD block, PTAP TSG101 blk, USP1 inh)
CCCCCCCCCCCCCCOS(=O)(=O)O	VDR inhibitor 28.2µM, GCN5L2 inh 8.91µM (no result: PLK1 PBD block, PTAP TSG101 blk, USP1 inh)
CCN(CC)C(=O)c1ccc(NC(=O)c2ccc(-c3nn(C)c(=O)c4ccccc34)cc2)cc1	PLK1 PBD block 29.9µM
CC1=NN(c2ccccc2)C(=O)C1/C=C1\C(=O)NC(=O)N(c2ccc(C)c(C)c2)C1=O (configuration not stated)	PLK1 PBD block 21.2µM
Cc1cc(C=C2C(=O)NC(=O)NC2=O)c(C)n1-c1ccc2c(c1)OCO2	none
Cc1ccc(S(=O)(=O)Oc2ccccc2C=C2C(=O)NC(=O)NC2=O)cc1	PLK1 PBD block 4.74µM (no result: VDR inhibitor, GCN5L2 inh, PTAP TSG101 blk)
O=c1[nH]c(O)c(C=Nc2ccccc2Oc2ccccc2)c(=O)[nH]1	none
C/C=C/C/C=C/CCC(=O)[C@H]1O[C@H]1C(N)=O	VDR inhibitor inconclusive (no result: PLK1 PBD block, PTAP TSG101 blk, USP1 inh)
COC(=O)C1=CO[C@@H](C)[C@@H]2CN3CC[C@]4(C(=O)Nc5c4ccc(OC)c5OC)[C@H]3C[C@H]12	none (no result: PLK1 PBD block, GCN5L2 inh, PTAP TSG101 blk, USP1 inh)
CC(C)C[C@H](NC(=O)CNC(=O)[C@H](CCC(N)=O)NC(=O)[C@H](Cc1ccc(O)cc1)NC(=O)[C@@H](NC(=O)[C@H](Cc1ccc(O)cc1)NC(=O)CNC(=O)[C@@H](N)CCCN=C(N)N)C(C)C)C(=O)O	none (no result: PLK1 PBD block, PTAP TSG101 blk, USP1 inh)
NCCCC[C@H](NC(=O)[C@H](Cc1ccccc1)NC(=O)[C@H](CCCN=C(N)N)NC(=O)[C@@H](N)Cc1ccc(O)cc1)C(N)=O	none (no result: PLK1 PBD block, PTAP TSG101 blk, USP1 inh)
O=CN1CCCCC1C1CC[C@H]2CCCCN2C1 (some centres not stated)	none (no result: PLK1 PBD block, PTAP TSG101 blk, USP1 inh)
C[C@]12CC[C@@H]3c4ccc(O)cc4C[C@@H](CCCCCCCCCS(=O)CCCC(F)(F)C(F)(F)F)[C@H]3[C@@H]1CC[C@@H]2O (some centres not stated)	none (no result: PLK1 PBD block, PTAP TSG101 blk, USP1 inh)
COc1cccc(C(=O)c2cn(CC(=O)Nc3cc(Cl)c(OC)cc3OC)c3nc(C)ccc3c2=O)c1	USP1 inh inconclusive (no result: PLK1 PBD block, PTAP TSG101 blk)
CN(C)C(=O)Nc1ccc(-n2nc(C(C)(C)C)oc2=O)c(Cl)c1	none (no result: PLK1 PBD block, PTAP TSG101 blk, USP1 inh)
CCOP(=O)(Nc1ccc2c(c1)C(=NNC(N)=S)c1ccccc1-2)OCC	VDR inhibitor inconclusive, PLK1 PBD block 26.7µM (no result: GCN5L2 inh)
COc1ccc(-n2c(O)c(/C=C3\C=Nc4ccc(Br)cc43)c(=O)[nH]c2=O)cc1	VDR inhibitor inconclusive, PLK1 PBD block 1.06µM
Cc1ccc(S(=O)(=O)Nc2ccc3c(c2)CC(=O)N([C@H](C)CO)C[C@@H](C)[C@H](CN(C)S(=O)(=O)c2ccccc2)O3)cc1	VDR inhibitor inconclusive, PLK1 PBD block 21.2µM
CCOP(=S)(OCC)SCn1c(=O)oc2cc(Cl)ccc21	VDR inhibitor 35.5µM, GCN5L2 inh inconclusive (no result: PLK1 PBD block, PTAP TSG101 blk, USP1 inh)
O=c1[nH]c(=O)n(CC2CCCO2)c(O)c1/C=C1\C=Nc2ccccc21 (configuration not stated)	PLK1 PBD block 26.7µM
CCOC(=O)C1CCN(/C=C2/C(=O)NC(=O)N(c3cccc(C)c3C)C2=O)CC1	none
O=C1NC(=O)C(=Cc2ccccc2Oc2ccc(F)cc2)C(=O)N1	VDR inhibitor 50.1µM, PLK1 PBD block 11.9µM
COC(=O)[C@@H]1[C@@H]2C[C@H]3c4[nH]c5cc(OC)ccc5c4CCN3C[C@@H]2C[C@H](OC(=O)/C=C\c2cc(OC)c(OC)c(OC)c2)[C@H]1OC	GCN5L2 inh inconclusive (no result: PLK1 PBD block, PTAP TSG101 blk, USP1 inh)
Cn1cccc1/C=C1/C(=O)NC(=O)N(Cc2ccccc2)C1=O	VDR inhibitor inconclusive, PLK1 PBD block inconclusive

Screens (PubChem BioAssay)
